Experimental data taken from PubChem BioAssay AID951 (NMMLSC, 2007).
Hit rate of the full screen: of about 190,000 compounds, about 140 (0.074%) were called active. No stated cut-off is given here; in the data, active means inhibition above about 40%. The sample as a whole holds a higher share of actives than the screen did.

Molecular target: Bcl-2-like protein 10 (Homo sapiens) (UniProt Q9HD36)
Experiment: inhibitors of Bim-Bcl-B binding, primary screen, biochemical, multiplexed, human Bcl-2 family (AID 951);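 further: 0% = tracer peptide without compound and 100% = reference inhibitor peptide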
Details: bead-based flow cytometry, Bim peptide-Bcl-B binding; at 10 µM; active compounds read high

Chain of Bcl-2-like protein 10 (Homo sapiens) (Q9HD36 whole entry, looked up): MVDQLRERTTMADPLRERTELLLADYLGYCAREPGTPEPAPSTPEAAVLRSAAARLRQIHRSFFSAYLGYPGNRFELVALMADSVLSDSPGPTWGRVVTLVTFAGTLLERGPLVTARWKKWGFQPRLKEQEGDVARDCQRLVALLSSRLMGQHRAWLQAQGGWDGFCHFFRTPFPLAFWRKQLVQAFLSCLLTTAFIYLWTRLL

inhibition, active:
CC(C)(C)C(=O)NC(NC(=S)Nc1ccc(S(N)(=O)=O)cc1)C(Cl)(Cl)Cl (stereo unspecified) 49%

inhibition, inactive:
Cc1ccccc1NCC(=O)N/N=C\c1ccc([N+](=O)[O-])s1 -3%
COC(=O)c1ccc(C(NC(=O)OCc2ccccc2)/C(C)=C/[C@@H](C)C(=O)NCc2ccc(OC)c(OC)c2)cc1 (stereo partly specified) -7%
O=C(O)/C=C/c1ccc(S(=O)(=O)N2CCCCCC2)cc1 0%
Cc1ccc(/C=N/NC(=O)CNC(=O)COc2ccccc2)o1 -7%
O=C(CC1NCCc2ccccc21)Nc1cccc(Cl)c1 (stereo unspecified) -1%
Clc1ccc(CSc2nnc(/C=C/c3ccccc3)o2)c(Cl)c1 -9%
Cc1cccc(NC(=S)N2CCCC(c3nc4ccccc4[nH]3)C2)c1 (stereo unspecified) -14%
CC(C)(C)NC(=O)NC(=O)CN1CCC(Cc2ccccc2)CC1 -1%
Cc1ccc(C(C)NC(=O)Cn2nc(C)c([N+](=O)[O-])c2C)cc1 (stereo unspecified) -3%
CCCN(CCC)c1c([N+](=O)[O-])c(=O)oc2ccccc12 32%
O=C(CC1SCCNC1=O)Nc1ccc(Cl)c(Cl)c1 (stereo unspecified) -1%
CCC(CC)C(=O)N1CCN(c2cccc(C)c2C)CC1 0%
Cc1cc(Cl)c(S(=O)(=O)Nc2ccc3c(c2)OCCO3)cc1OCC(N)=O -2%
COc1ccc(Br)cc1C(=O)Nc1cccc(C)c1C -7%
O=C(c1ccc(Cl)c([N+](=O)[O-])c1)N1CCN(c2ccccc2)CC1 -4%
C=CCn1c(CCNC(=O)c2ccccc2F)nnc1SCC(=O)Nc1ccc(OC)cc1 0%
OC(COCc1ccco1)CN1CCN(c2ccccc2)CC1 (stereo unspecified) -4%
CCc1c(SCCC(=O)O)nc2ccccc2c1C -7%
Cc1ccc(C(=O)Nc2ccc(C)c(S(=O)(=O)N(C)C)c2)s1 0%
O=C(CC(NC(=O)c1ccccc1)c1ccccc1)Nc1ccc(F)c(F)c1 (stereo unspecified) -6%
CCOC(=O)c1oc2c(CN3CCN(CCO)CC3)c(O)c(CC)cc2c(=O)c1-c1nc2ccccc2s1 0%
COc1ccccc1C1CC(=O)n2c(nc(-c3ccccc3)c2-c2ccccc2)S1 (stereo unspecified) -4%
O=[N+]([O-])c1ccc(N/N=C2/CCCCC2c2ccccn2)c([N+](=O)[O-])c1 (stereo unspecified) -11%
O=C(Nc1ccc(F)cc1)C1CCN(C(=O)c2ccc([N+](=O)[O-])cc2)CC1 6%
CC1=NN(C(=O)CCCc2ccccc2)C(O)(C(F)(F)F)C1 (stereo unspecified) -2%
O=C(C(Cl)Cl)N1CCN(c2ccccn2)CC1 -1%
Cc1ccc(C(=O)N/C(=C/c2cccnc2)C(=O)O)cc1 -7%
N#Cc1ccccc1NC(=O)COc1c(Br)cc(Br)c2cccnc12 -7%
COC(=O)c1sc2[nH]c(=S)n(N)c(=O)c2c1C -22%
CCCCc1ccc(NC(=S)N2CCCC(CO)C2)cc1 (stereo unspecified) -7%
CC(C)(C)c1nnc(N/N=C/c2ccc(O)cc2)n(N)c1=O -7%
CCN(C(=O)CSc1nc2ccccc2n1CC)C1CCS(=O)(=O)C1 (stereo unspecified) -1%
CCOC(=O)c1sc2nc(C)nc(Nc3ccc(OC)c(OC)c3)c2c1C 2%
Cc1cc(C(=O)N/N=C/c2ccc(O)c([N+](=O)[O-])c2)c(C)n1-c1ccc(F)cc1 10%
O=C(O)CC1S/C(=N\N=C/c2ccccc2O)N(c2ccc(O)cc2)C1=O (stereo unspecified) -5%
COc1ccc(/C=C2\SC(=S)N(CC(=O)NNC(=O)c3ccncc3)C2=O)cc1 -1%
Cc1ccc(C)c(NC(=O)CSc2nc3c(oc4ccccc43)c(=O)n2-c2ccccc2)c1 -6%
CN(C)C(=O)N1CCNCC1 0%
Cn1ncc2c(NNC(=O)Cc3cccc4ccccc34)ncnc21 -3%
Cc1cc(N2CCOCC2)nc2ccc(NC(=S)N3CCN(Cc4ccccc4)CC3)cc12 -4%
Cc1cccc(C(=O)OC(C)CN2CCN(C)CC2)c1 (stereo unspecified) -4%
CN1CCN(c2ccc(S(=O)(=O)N3CCCCC3)cc2NC(=O)Cc2ccccc2F)CC1 -4%
OCC1(Cc2ccccc2C(F)(F)F)CCN(Cc2cccc3cnccc23)CC1 0%
COc1ccc2c(c1)CC[C@@H]1[C@@H]2CC[C@]2(C)C(=O)CC[C@@H]12 -3%
C=CCNC(=O)c1ccccc1NC(=O)c1ccc(Cl)c(S(=O)(=O)Nc2cccc(C)c2C)c1 -5%
CCOc1ccc(NC(=O)CSc2nc3ccccc3c(=O)n2Cc2cccs2)cc1 -7%
COc1cc(C(=O)N[C@@H](C)C(=O)NCc2ccco2)cc(OC)c1OC 1%
COc1cccc(-c2ccc(C#N)c(SCC(=O)NCCc3ccc(Cl)cc3)n2)c1 -12%
CN(Cc1ccccn1)Cc1nc(-c2ccc(Cl)cc2)no1 -6%
COc1ccc(Cl)cc1N(CC(=O)N1CCCCC1)S(C)(=O)=O -5%
C[C@@H]1CC[C@]2(O[C@@H](CCO)C[C@H](O)[C@H]2O)O1 -5%
CCCCN(CC(=O)NC(C)(C)C)C(=O)C(=O)Nc1ccc2c(c1)OCCO2 1%
Cc1ccc2nc(-c3ccncc3)cc(C(=O)Nc3ccc(OC(F)F)cc3)c2c1 1%
O=C(CCC(=O)c1cccs1)NC1CCCCCC1 -1%
Cc1cc(C)c2nc(-c3cccnc3)cc(C(=O)Nc3ccc(S(=O)(=O)Nc4onc(C)c4C)cc3)c2c1 -1%
CC(C)(C)C(=O)CSc1nc2ccccc2o1 -4%
C/C(=N/NC(=O)CSc1ccccn1)c1ccc([N+](=O)[O-])cc1 -2%
CCSC1=NCCN1C(=O)c1ccc(S(=O)(=O)N(CC)CC)cc1 -5%
Cc1cccc(-n2c(SCC(=O)Nc3cccc(S(=O)(=O)NC4=NCCCCC4)c3)nc3ccccc3c2=O)c1C -4%
O=C(CP(=O)(c1ccccc1)c1ccccc1)N1CCOCC1 -6%
